Eight molecules from PubChem BioAssay (NCATS) can be followed below.

Molecules are shown by their SMILES. Where “and” joins values, the source holds several entries; their conditions need not be identical. Equal values may be shown once. Results filed as inconclusive are left out. Calls of active or inactive are those of the source. Unless noted, calls follow the shape of the full dose curve.

For experiment [1], the target named is Glucocorticoid receptor (Homo sapiens) (UniProt P04150). As to the kind of experiment: qHTS assay for small molecule agonists of glucocorticoid receptor signaling (AID 588532; active = well fitted curve in the direction sought with a large enough effect in the signal ratio, with a control signal flat; the % refers to the signal ratio;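 also: 100% = dexamethasone at 0.1 µM and 0% = DMSO only wells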). The settings on record: HeLa MMTV-bla, beta-lactamase ratio, agonist, 18 h; stronger effect = higher value; percent of dexamethasone control, DMSO zero. In outline: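 Cells were plated and rested 3-5 h at 37 C, compounds were added in titration and incubated 18 h, then CCF4 substrate was loaded for 2 h at RT before reading blue/green fluorescence. EC50 came from Hill-equation fitting.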
Background: qHTS replaces the single test concentration by a dilution series.

Experiment [2] shares this target. The experiment in a line: qHTS assay for small molecule antagonists of glucocorticoid receptor signaling (AID 588533; active = well fitted inhibition curve with a large enough effect in the signal ratio, with a control signal flat, not every such curve was filed as active; the % refers to the signal ratio; also: % is scaled to controls: 0 for no effect and ±100 for the full control effect). The note with it: HeLa MMTV-bla, GRE beta-lactamase ratio, antagonist mode, 18 h; series mostly up to 76.8 µM. An outline of the steps:
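Antagonist-mode qHTS: compound titrations added to GRE-bla HeLa cells, then dexamethasone 2 nM final; 18 h, 37 C. CCF4 FRET fluorescence normalized to dexamethasone and DMSO; IC50 from Hill fit.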

Experiment [3] in a line: qHTS assay for small molecule antagonists of peroxisome proliferator-activated receptor delta signaling (AID 588535; active = well fitted inhibition curve with a large enough effect in the signal ratio, with a control signal flat, not every such curve was filed as active; the % refers to the signal ratio;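 as to max response: cells co-treated with a PPAR-delta agonist as stimulator during compound exposure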). The settings on record: HEK293T PPARd-UAS-bla, beta-lactamase FRET ratio, 18 h; 460 nm channel. An outline of the steps: (§1)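 Beta-lactamase reporter read-out (405 nm excitation, 460/530 nm emission) after CCF4 loading for 2 hrs at RT. HEK293T PPAR-delta-UAS-bla cells, 2% charcoal/dextran FBS, compounds for 18 hrs at 37 C. Hill fit gave IC50 and efficacy.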

The target in experiment [4] is Peroxisome proliferator-activated receptor delta (Homo sapiens) (UniProt Q03181). Described as above. The note with it: HEK293T PPARd-UAS-bla, beta-lactamase FRET ratio, 18 h; series mostly up to 76.7 µM. An outline of the steps:
as §1

For experiment [5], the target named is Vitamin D3 receptor (Homo sapiens) (UniProt P11473). The experiment in a line: qHTS assay for small molecule antagonists of vitamin D receptor signaling (AID 588541).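 Also: receptor activated by calcitriol during compound treatment; % is scaled to controls: 0 for no effect and ±100 for the full control effect.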 The note with it: HEK293T VDR-UAS-bla, beta-lactamase ratio, antagonist mode; series mostly up to 76.7 µM. In outline: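 VDR-UAS-bla HEK293T cells in 2% charcoal-stripped FBS were stimulated with 1-alpha,25-dihydroxyvitamin D3 (3 nM final) plus compound for 16 h at 37 C. The beta-lactamase CCF4 readout was normalized to 50 nM agonist and DMSO, and Hill fits gave IC50.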

For experiment [6] the target is unchanged. The experiment in a line: qHTS assay for small molecule agonists of vitamin D receptor signaling (AID 588543).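 Also: 0% = DMSO basal and 100% = reference agonist control.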 The note with it: HEK293T VDR-UAS-bla, beta-lactamase ratio, 16 h; series mostly up to 76.8 µM. In outline: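 Reporter cells (HEK293T, VDR-UAS-bla) were seeded in medium with 2% charcoal-stripped serum and incubated 5 h, then compounds in concentration series were added for 16 h at 37 °C. Stimulation was scaled between DMSO basal and 50 nM 1α,25-dihydroxyvitamin D3.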

Experiment [7] is described as follows: qHTS assay for small molecule agonists of retinoid X receptor alpha signaling (AID 588544).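 As to activation: 0% = DMSO basal wells and 100% = reference agonist.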 The note with it: HEK293T RXRa-UAS-bla, beta-lactamase reporter, 18 h; 530 nm emission.
Experiment [8] has as its target Thyroid hormone receptor beta (Homo sapiens) (UniProt P10828). The experiment in a line: qHTS assay for small molecule agonists of thyroid hormone receptor beta signaling (AID 588545). The note with it: TR-UAS-bla GripTite HEK 293, beta-lactamase ratio, agonist mode, 18 h, percent of T3 response, DMSO as zero; series mostly up to 76.7 µM. An outline of the steps: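 Agonist activity was read as beta-lactamase CCF4 fluorescence (405 ex, 460/530 em), scaled between DMSO (0%) and 10 nM T3 (100%), then Hill-fitted for EC50 and efficacy. HEK 293 TR-UAS-bla cells in 2% charcoal/dextran FBS medium were exposed 18 h at 37 C.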

Experiment [9] is described as follows: qHTS assay for small molecule antagonists of retinoid X receptor alpha signaling (AID 588546; active = well fitted inhibition curve with a large enough effect in the signal ratio, with a control signal flat, not every such curve was filed as active; the % refers to the signal ratio;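 also: cells stimulated with 9-cis-retinoic acid as agonist; % is scaled to controls: 0 for no effect and ±100 for the full control effect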). The note with it: HEK293T RXRa-UAS-bla, beta-lactamase ratio, antagonist mode; measured here: W530 green channel, cytotoxicity proxy. In outline: (§2)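 Beta-lactamase reporter inhibition, read as CCF4 fluorescence ratio (ex 405, em 460/530 nm) after 2 h at RT. HEK293T UAS-bla cells, 2500/well, were stimulated with 9-cis-RA at 500 or 100 nM final alongside test compound for 18 h at 37 C.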

The target of experiment [10] is Retinoic acid receptor RXR-alpha (Homo sapiens) (UniProt P19793). The experiment is described as above. The settings on record: HEK293T RXRa-UAS-bla, beta-lactamase ratio, antagonist mode. An outline of the steps: as §2
Experiment [11] addresses Thyroid hormone receptor beta (Homo sapiens) (UniProt P10828). The experiment in a line: qHTS assay for small molecule antagonists of thyroid hormone receptor beta signaling (AID 588547; active = well fitted inhibition curve with a large enough effect in the signal ratio, with a control signal flat, not every such curve was filed as active; the % refers to the signal ratio;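 also: cells stimulated with 0.4 nM T3 agonist during compound exposure; % is scaled to controls: 0 for no effect and ±100 for the full control effect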). The note with it: TR-UAS-bla HEK293, beta-lactamase ratio, antagonist mode, 18 h. An outline of the steps: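 TR-UAS-bla GripTite HEK293 cells in 2% charcoal/dextran FBS medium; compounds 0.59 nM to 92 uM with T3 at 0.4nM final, 18 h at 37 C. Beta-lactamase read by CCF4 fluorescence (460/530 nm); Hill fits gave IC50 and efficacy.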

Experiment [12] is described as follows: qHTS assay for small molecule activators of the p53 signaling pathway (AID 651743; active = well fitted activation curve with a large enough effect in the signal ratio, not every such curve was filed as active; the % refers to the signal ratio; also: % of control where 0% means no effect). The settings on record: HCT-116 p53RE-bla, beta-lactamase FRET ratio, 16 h; stronger effect = higher value. In outline:
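Reporter: beta-lactamase driven by p53 response elements, stably integrated in HCT-116 cells. Cells seeded at 4,000/well, 5 h preincubation, compound (DMSO) 16 h at 37 C; B/G FRET substrate 2 h RT; fluorescence intensity read.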

A short description of experiment [13]: qHTS assay for small molecule activators of the nuclear factor-kappa B (NF-kB) signaling pathway (AID 651749; active = well fitted activation curve with a large enough effect in the signal ratio; the % refers to the signal ratio; also: % of control where 0% means no effect). The note with it: NF-kB-bla ME-180 cells, beta-lactamase FRET ratio, 16 h; stronger effect = higher value. In outline: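 NF-kB-bla ME-180 cells, 2,000/well; 23 nL compound or DMSO pinned; 16 hr, 37C/5% CO2; beta-lactamase FRET read-out.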
For experiment [14], the target named is Peroxisome proliferator-activated receptor gamma (Homo sapiens) (UniProt P37231). The experiment in a line: qHTS assay for small molecule agonists of peroxisome proliferator-activated receptor gamma signaling (AID 588536; active = well fitted curve in the direction sought with a large enough effect in the signal ratio, with a control signal flat, not every such curve was filed as active; the % refers to the signal ratio;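 also: 0% = DMSO basal wells and 100% = rosiglitazone at 2 µM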). The settings on record: HEK293 PPARg-UAS-bla, beta-lactamase ratio, 16 h, percent of rosiglitazone response, DMSO as zero; series mostly up to 76.7 µM. In outline: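 Cells were plated and held 6–6.5 h at 37 C, then compounds were added as a titration series. After a further 16 h, CCF4 dye was loaded for 2 h at room temperature and emission at 460/530 nm recorded.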

Experiment [15] shares this target. As to the kind of experiment: qHTS assay for small molecule antagonists of peroxisome proliferator-activated receptor gamma signaling (AID 588537; active = well fitted inhibition curve with a large enough effect in the signal ratio, with a control signal flat, not every such curve was filed as active; the % refers to the signal ratio;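 also: reporter cells co-stimulated with 50 nM rosiglitazone agonist during compound treatment; % of control where 0% means no effect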). The settings on record: HEK293 PPARg-UAS-bla, beta-lactamase ratio, antagonist mode; series mostly up to 76.8 µM. In outline: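 Read-out: CCF4 fluorescence (ex 405, em 460/530 nm) after 2 h at RT. Cells were HEK293 carrying a UAS-bla reporter and treated 16 h at 37 C with compound plus rosiglitazone (50 nM final). Normalized to rosiglitazone and DMSO.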

The target in experiment [16] is Retinoic acid receptor RXR-alpha (Homo sapiens) (UniProt P19793). The experiment in a line: qHTS assay for small molecule agonists of retinoid X receptor alpha signaling (AID 588544).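 As to activation: 0% = DMSO basal wells and 100% = reference agonist.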 The settings on record: HEK293T RXRa-UAS-bla, beta-lactamase reporter, 18 h; series mostly up to 76.7 µM.
In experiment [17] the target is Voltage-gated inwardly rectifying potassium channel KCNH2 (Homo sapiens) (UniProt Q12809). The experiment in a line: qHTS Assay for Small Molecule Inhibitors of the Human hERG Channel Activity (AID 588834; active = well fitted inhibition curve with a large enough effect;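 also: top concentration of the series differs between compounds; % is scaled to controls: 0 for no effect and ±100 for the full control effect; lower thallium flux fluorescence means stronger hERG block; nearly all actives have a fitted effect of over 50% in size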). The note with it: U2OS BacMam hERG, FluxOR thallium flux fluorescence; series mostly up to 92.2 µM. An outline of the steps:
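Step 1: BacMam hERG transduction of U2OS, 4 hrs RT. Step 2: overnight 37 °C, plate 2000 cells/well, 4 hr. Step 3: FluxOR load, compound 10 min, stimulate, read fluorescence.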

Experiment [18] in a line: qHTS assay for small molecule agonists of the antioxidant response element (ARE) signaling pathway (AID 651741; active = well fitted activation curve with a large enough effect in the signal ratio; the % refers to the signal ratio; also: % of control where 0% means no effect). The note with it: HepG2 ARE-bla reporter, beta-lactamase FRET ratio, 16 h; series mostly up to 96 µM. An outline of the steps: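 HepG2 ARE-bla reporter cells, 2,000/well; 5 h settle at 37 C/5% CO2; compound pin transfer (23 nL, DMSO); 16 h at 37 C; LiveBLAzer B/G FRET substrate, 2 h RT; fluorescence intensity read.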

Chain of Retinoic acid receptor RXR-alpha (Homo sapiens) (P19793 whole entry, looked up): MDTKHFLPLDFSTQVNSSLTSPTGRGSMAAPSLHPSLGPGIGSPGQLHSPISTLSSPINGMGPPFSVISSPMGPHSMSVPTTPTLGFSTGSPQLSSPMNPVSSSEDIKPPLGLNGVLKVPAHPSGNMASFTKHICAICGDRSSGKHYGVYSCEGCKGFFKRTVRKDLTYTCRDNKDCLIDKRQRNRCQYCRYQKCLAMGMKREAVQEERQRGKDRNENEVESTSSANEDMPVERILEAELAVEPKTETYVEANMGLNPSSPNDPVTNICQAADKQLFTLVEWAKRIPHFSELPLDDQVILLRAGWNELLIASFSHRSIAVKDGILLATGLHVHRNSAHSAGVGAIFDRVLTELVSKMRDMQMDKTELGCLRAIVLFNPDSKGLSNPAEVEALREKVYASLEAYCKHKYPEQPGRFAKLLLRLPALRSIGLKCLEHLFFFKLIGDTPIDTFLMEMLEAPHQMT
Chain of Peroxisome proliferator-activated receptor gamma (Homo sapiens) (P37231 whole entry, looked up): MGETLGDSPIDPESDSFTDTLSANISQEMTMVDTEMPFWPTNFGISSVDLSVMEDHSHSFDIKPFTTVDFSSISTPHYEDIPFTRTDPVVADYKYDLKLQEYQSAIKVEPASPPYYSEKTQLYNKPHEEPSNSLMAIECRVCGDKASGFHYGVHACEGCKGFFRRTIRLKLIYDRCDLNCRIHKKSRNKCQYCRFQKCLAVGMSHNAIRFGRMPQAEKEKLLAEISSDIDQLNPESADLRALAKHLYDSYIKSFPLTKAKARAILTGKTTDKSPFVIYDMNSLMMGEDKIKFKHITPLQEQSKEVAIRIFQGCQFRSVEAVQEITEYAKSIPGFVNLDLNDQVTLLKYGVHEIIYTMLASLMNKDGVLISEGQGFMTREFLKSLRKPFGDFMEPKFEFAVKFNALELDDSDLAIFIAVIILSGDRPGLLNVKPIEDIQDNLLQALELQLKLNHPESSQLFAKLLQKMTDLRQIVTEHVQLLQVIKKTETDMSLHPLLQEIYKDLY
Chain of Glucocorticoid receptor (Homo sapiens) (P04150 whole entry, looked up): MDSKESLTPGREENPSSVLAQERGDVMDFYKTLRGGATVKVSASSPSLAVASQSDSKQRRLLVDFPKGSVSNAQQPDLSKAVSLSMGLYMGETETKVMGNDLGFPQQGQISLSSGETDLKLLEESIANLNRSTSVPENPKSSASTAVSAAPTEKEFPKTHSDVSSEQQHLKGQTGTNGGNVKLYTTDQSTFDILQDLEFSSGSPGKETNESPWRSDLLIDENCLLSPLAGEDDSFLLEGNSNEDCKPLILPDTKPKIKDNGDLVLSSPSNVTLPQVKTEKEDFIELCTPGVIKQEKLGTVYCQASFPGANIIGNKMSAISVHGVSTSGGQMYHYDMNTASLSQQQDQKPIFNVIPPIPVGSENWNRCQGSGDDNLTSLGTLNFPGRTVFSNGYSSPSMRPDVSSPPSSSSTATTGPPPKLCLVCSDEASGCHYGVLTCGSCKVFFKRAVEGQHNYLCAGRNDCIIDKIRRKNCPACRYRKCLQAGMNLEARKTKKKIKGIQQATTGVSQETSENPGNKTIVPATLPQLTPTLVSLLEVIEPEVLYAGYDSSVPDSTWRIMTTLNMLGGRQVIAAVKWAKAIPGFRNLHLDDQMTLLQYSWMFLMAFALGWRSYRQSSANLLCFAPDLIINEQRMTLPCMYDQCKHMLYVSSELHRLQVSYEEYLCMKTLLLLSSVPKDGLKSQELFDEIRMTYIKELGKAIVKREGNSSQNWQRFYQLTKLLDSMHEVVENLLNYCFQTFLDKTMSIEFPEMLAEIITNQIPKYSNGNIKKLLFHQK
Chain of Vitamin D3 receptor (Homo sapiens) (P11473 whole entry, looked up): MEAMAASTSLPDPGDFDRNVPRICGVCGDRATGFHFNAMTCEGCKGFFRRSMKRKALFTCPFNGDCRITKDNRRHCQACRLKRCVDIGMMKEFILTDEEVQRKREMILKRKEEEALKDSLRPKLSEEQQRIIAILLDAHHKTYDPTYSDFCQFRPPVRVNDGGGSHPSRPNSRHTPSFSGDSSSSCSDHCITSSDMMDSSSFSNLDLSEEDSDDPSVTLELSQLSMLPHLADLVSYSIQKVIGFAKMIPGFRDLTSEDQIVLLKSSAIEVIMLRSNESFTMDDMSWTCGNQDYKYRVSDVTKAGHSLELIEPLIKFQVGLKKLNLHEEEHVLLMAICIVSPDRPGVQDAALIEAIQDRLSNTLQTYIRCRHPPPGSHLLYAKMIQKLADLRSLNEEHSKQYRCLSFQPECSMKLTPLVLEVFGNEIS
Chain of Voltage-gated inwardly rectifying potassium channel KCNH2 (Homo sapiens) (Q12809 whole entry, looked up): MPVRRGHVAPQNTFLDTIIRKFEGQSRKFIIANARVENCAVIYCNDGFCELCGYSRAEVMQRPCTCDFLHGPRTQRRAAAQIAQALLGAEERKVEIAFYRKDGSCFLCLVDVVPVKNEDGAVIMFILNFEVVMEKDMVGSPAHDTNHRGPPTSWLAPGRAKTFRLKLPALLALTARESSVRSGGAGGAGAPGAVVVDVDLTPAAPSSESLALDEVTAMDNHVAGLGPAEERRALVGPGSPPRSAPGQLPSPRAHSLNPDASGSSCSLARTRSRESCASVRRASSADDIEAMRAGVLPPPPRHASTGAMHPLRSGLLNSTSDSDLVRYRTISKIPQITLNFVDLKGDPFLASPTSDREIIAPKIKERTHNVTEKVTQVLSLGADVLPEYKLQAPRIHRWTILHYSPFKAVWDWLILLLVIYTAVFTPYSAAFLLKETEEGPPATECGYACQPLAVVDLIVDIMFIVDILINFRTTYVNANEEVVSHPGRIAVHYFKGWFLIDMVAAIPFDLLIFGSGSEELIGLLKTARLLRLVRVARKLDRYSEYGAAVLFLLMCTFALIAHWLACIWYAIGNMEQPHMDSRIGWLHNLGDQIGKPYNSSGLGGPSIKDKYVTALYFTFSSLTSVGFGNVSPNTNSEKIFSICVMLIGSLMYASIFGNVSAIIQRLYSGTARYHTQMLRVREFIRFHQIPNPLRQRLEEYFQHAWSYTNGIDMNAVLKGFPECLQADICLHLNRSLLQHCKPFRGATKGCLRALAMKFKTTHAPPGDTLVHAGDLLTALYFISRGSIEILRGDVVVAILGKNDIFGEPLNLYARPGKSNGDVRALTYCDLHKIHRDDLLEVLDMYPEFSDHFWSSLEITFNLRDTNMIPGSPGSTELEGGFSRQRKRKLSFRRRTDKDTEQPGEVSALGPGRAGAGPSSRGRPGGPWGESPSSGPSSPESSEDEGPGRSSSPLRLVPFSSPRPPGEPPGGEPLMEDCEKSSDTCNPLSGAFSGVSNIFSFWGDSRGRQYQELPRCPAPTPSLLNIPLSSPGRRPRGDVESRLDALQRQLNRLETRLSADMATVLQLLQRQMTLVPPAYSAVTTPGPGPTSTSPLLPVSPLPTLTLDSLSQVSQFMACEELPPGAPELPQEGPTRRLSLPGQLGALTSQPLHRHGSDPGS
Chain of Peroxisome proliferator-activated receptor delta (Homo sapiens) (Q03181 whole entry, looked up): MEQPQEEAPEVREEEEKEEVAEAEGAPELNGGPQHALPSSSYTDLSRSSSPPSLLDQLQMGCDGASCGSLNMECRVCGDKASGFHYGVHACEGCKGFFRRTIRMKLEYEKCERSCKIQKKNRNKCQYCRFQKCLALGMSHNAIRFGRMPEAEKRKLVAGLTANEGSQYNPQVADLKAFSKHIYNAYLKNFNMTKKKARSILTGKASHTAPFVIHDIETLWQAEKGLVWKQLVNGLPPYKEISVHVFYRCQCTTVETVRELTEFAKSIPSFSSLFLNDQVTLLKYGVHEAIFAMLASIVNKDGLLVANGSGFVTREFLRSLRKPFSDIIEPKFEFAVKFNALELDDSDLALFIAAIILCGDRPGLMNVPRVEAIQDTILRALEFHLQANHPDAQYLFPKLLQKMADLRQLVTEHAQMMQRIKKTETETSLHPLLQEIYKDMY
Chain of Thyroid hormone receptor beta (Homo sapiens) (P10828 whole entry, looked up): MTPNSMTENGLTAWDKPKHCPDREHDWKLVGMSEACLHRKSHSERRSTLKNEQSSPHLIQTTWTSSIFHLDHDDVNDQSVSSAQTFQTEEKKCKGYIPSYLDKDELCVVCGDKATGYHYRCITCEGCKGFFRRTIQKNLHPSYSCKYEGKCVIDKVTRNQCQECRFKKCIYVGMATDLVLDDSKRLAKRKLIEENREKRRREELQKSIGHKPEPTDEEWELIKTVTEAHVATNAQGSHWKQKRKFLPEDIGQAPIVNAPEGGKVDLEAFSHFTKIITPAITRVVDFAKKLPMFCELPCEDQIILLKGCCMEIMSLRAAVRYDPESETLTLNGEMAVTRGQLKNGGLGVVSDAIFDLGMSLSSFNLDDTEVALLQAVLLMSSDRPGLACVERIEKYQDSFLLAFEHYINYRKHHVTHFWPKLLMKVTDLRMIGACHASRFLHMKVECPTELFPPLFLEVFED

As to `O=C(O)/C=C/C(=O)O`, the activation in [1] was 27.1% (inactive); in experiment [12], -2.03% (inactive); in experiment [13] it was -1.19% (inactive). For the same molecule, the result in [2], in [5], in experiment [6] and in [8] was inactive. Moreover, the max response is -32% in [3], -9.62% in experiment [7], -3.98% in [9] and 8.67% (inactive) in experiment [10]. The Potency result in [4] is “inactive”. Moreover, the activity change % (negative = inhibition) in [11] was 3% (inactive).
As to `Cc1cccc(C)c1[N+](=O)[O-]`, in [1], the activation is 4.67% (inactive) and -8.43% (inactive). Also, the max response in experiment [3] was 9.63% and 31.4%; in [7], 18.2% and 6.02%; in experiment [9] it was 3.43% and -1.96%; in [10] it was -16.7% (inactive) and -18.1% (inactive). In addition, the Potency result in [4], in [17] and in experiment [18] was “inactive” throughout. For the same molecule, the result in experiment [14], in [15], in experiment [5], in [6], in experiment [16] and in experiment [8] was inactive. Besides, the activity change % (negative = inhibition) in experiment [11] was 3.5% (inactive) and -3.75% (inactive).
`CC(=O)Nc1ccccc1C`: the activation is -4.6% (inactive) in experiment [1], 0.555% (inactive) in [12] and -0.805% (inactive) in experiment [13]. Besides, the result in [2], in [14], in experiment [15], in [5], in experiment [6] and in [16] was inactive. In experiment [8], the result was inactive. In addition, the max response in experiment [3] is 8.94%; in experiment [7], -2.35%; in [9], -11.2%; in [10] it was 2.75% (inactive). Moreover, the activity change % (negative = inhibition) in experiment [11] is 4.18% (inactive). For the same molecule, the Potency result in experiment [17] and in experiment [18] was “inactive” throughout.
Take `C=C(C)C1CC=C(C)C(OC(C)=O)C1` (stereo not drawn): the activation in experiment [1] is 3.07% (inactive); in experiment [12], 1.6% (inactive). The outcome in experiment [2], in experiment [14], in [5], in experiment [6], in [16] and in experiment [8] was inactive. Also, the max response in [3] was 6.72%; in experiment [7] it was -3.57%; in experiment [9] it was -6.8%; in experiment [10], 1.02% (inactive). Moreover, the Potency result in experiment [17] was “inactive”.
`C1COC1`: the activation is 0.529% (inactive) in [1], 0.23% (inactive) in experiment [12] and -0.645% (inactive) in experiment [13]. Moreover, the result in [2], in experiment [14], in experiment [15], in experiment [5], in experiment [6] and in experiment [16] was inactive. In addition, the outcome in [8] was inactive. In addition, the max response is -21% in experiment [3], -1.49% in experiment [7], -8.83% in experiment [9] and 0.231% (inactive) in experiment [10]. The activity change % (negative = inhibition) in experiment [11] was 14.8% (inactive). Moreover, the Potency entry in experiment [17] and in experiment [18] was “inactive” in each case.
For `CC(C)CO`, the activation in experiment [1] is -3.71% (inactive); in [13], -1.15% (inactive). The outcome in experiment [2], in experiment [5], in experiment [6], in experiment [16] and in experiment [8] was inactive. The max response is -16% in [7] and -8.16% in [9]. Further, the activity change % (negative = inhibition) in experiment [11] is -17.4% (inactive).
On to `CCCCCCCCC`, for which the activation was -2.92% (inactive) in experiment [1], -1.85% (inactive) in [12] and 0.37% (inactive) in experiment [13]. Also, the outcome in [2], in experiment [14], in [5], in [6] and in [16] was inactive. The max response in experiment [3] is 3.26%; in experiment [7], -5.14%; in experiment [9], -11.2%. The activity change % (negative = inhibition) in [11] was 13.2% (inactive). In addition, the Potency result in experiment [17] and in experiment [18] was “inactive” each time.
`NC(N)=S`: the activation in experiment [1] is 1.8% (inactive); in experiment [12], -1.07% (inactive). Also, the outcome in experiment [2], in experiment [14], in experiment [15], in experiment [5], in [6] and in [16] was inactive. The result in [8] was inactive. Further, the results for the max response in experiment [7], in experiment [9] and in [10] were -8.98%, 10% and 4.07% (inactive), respectively. Also, in experiment [11], the activity change % (negative = inhibition) is -6.09% (inactive). For the same molecule, the Potency result in experiment [18] was “inactive”.
